From PubChem BioAssay AID1724 (National Center for Advancing Translational Sciences (NCATS), 2009)
Inconclusive results are not listed. Activity calls are given as the source filed them. Calls follow the shape of the dose curve; as a rule, active = well fitted inhibition curve with a large enough effect; inconclusive = small, poorly fitted or top-dose-only effect, or effect the other way; inactive = no such curve, though single readings can be large or run the other way.

Test: Confirmation Concentration-Response Assay for Inhibitors of the ERK Signaling Pathway using a Homogeneous Screening Assay
Details: HEK293 cells, hormone-stimulated phospho-ERK AlphaScreen; series mostly up to 40.9 µM
Text: qHTS Assay for Inhibitors of the ERK Signaling Pathway using a Homogeneous Screening Assay
NIH Chemical Genomics Center [NCGC]
NIH Molecular Libraries Screening Centers Network [MLSCN]
Assay Submitter (PI): Dr. Wei Zheng, NCGC/NIH
The Ras/extracellular-signal-regulated kinase (ERK) mitogen activated protein (MAP) kinase signaling pathway (ERK1/2 cascade) plays is a key role in transmitting signals from the cell surface to the nucleus (Nishida and Gotoh 1993; Chang and Karin, 2001). The cascade is initiated by the small G-protein Ras, which recruits Raf […], where activation occurs. Alternatively, this pathway can be activated by elevating intracellular cAMP.
Activation of the ERK pathway is essential in increased cell division and cell survival. Sustained and constitutive activation of the ERK pathway, however, has been linked to uncontrolled cell proliferation, increased cell survival, and tumor progression. Thus, the ERK has been as an attractive target for cancer chemotherapy in the past few years (Sebolt-Leopold and Herrera, 2004). Given its physiological and pathological importance, assessment of ERK phosphorylation has been broadly performed in both basic research and drug discovery. Most assays for the measurement of ERK phosphorylation use the antibody-based detection methods, such as western blot and ELISA. These assays require multiple reagent additions with cell wash steps and are not suitable for high-throughput screening.
The current cell-based ERK phosphorylation assay was performed using AlphaScreen platform. AlphaScreen is a two bead-based proximity-dependent chemical energy transfer luminescent assay platform. The assay reagents (ERK SureFire(TM) kit) were supplied from TGR BioSciences (Australia). In the presence of specific antibodies, phosphorylated ERK will bring "donor" and "acceptor" beads to a proximity range (<200 nm), and subsequently lead a chemical luminescent reaction upon exciting donor beads with 680 nm laser. To exclude the assay-related false positives, we used a biotinylated rabbit IgG to perform counter-screen. The biotinylated antibody mimics the phosphorylated ERK1/2 for bringing streptavidin coated beads and protein-A coated beads to a proximity range for the AlphaScreen detection.
NCGC Assay Protocol Summary:
HEK293 cells stably expressing type-1 vasopressin receptor (V1b) were maintained in DMEM medium (Invitrogen, Carlsbad, CA) at 37C under a humidified atmosphere containing 5% CO2 and 95% air. The medium contained 10% FBS, 2 mM L-glutamine, non-essential amino acid, pyruvate and 50 U/ml penicillin and 50 ug/ml streptomycin (Invitrogen). The aliquots of frozen cells were stored at -135C and used for the compound screening. All compounds were screened as titrations from 0.6 nM to 46 uM final concentration. Vasopressin was used to stimulate the ERK phosphorylation pathway. The ERK phosphorylation in cells was determined using an AlphaScreen assay kit provided by PerkinElmer. Data were normalized to the controls for basal activity (DMSO only) and 100% activation (25 nM vasopressin). AC50 values were determined from concentration-response data modeled with the standard Hill equation.
(1) Seed 4 ul/well of resuspended frozen HEK293 cells containing 2000 cells in white 1536-well plates for overnight with 1% FBS at 37C under a humidified atmosphere containing 5% CO2 and 95% air.
(2) Add 23 nL compounds in DMSO solution. The final titration was 0.6 nM to 46 uM.
(3) Incubate at 37C for 30 min.
(4) Dispense 0.5uL vasopressin (25 nM in final)
(5) Incubate at 37C for 5 min.
(6) Dispense 0.5uL of 1:2 diluted 5x lysis buffer.
(7) Incubate at 37C for 10 min.
(8) Dispense 1.5uL of mixture of activation buffer and reaction buffer with AlphaScreen beads (streptavidin donor beads and protein-A acceptor beads, 10 ng/well for each).
(9) Incubate at room temperature for 5 hr.
(10) Detect the assay plate in an EnVision plate reader (PerkinElmer) using the AlphaScreen detection mode.
[…]

Row | Compound | Potency
1 | CCCN1C(=O)/C(=C2/C=Cc3ccccc3N2CC)SC1=S | 11.2 µM (active)
2 | C=C[C@@]1(C)CC(=O)[C@@]2(O)[C@@]3(C)[C@@H](O)CCC(C)(C)[C@@H]3[C@H](OC(=O)CCN(C)C)[C@H](OC(C)=O)[C@@]2(C)O1 | 0.282 µM (active)
3 | Cn1nc(-c2ccc(Cl)cc2)nc2c(=O)n(C)c(=O)nc1-2 | inactive
4 | O=C(c1cccs1)c1no[n+]([O-])c1C(=O)c1cccs1 | 2 µM (active)
5 | COc1cccc(/C=N/Nc2cc(-n3nc(C)cc3-c3ccccc3)ncn2)c1O | inactive
6 | COc1ccc(C(=O)Nc2ccc(-c3ccc(C)o3)cc2)cc1S(=O)(=O)N1CCOCC1 | 10 µM (active)
7 | CNc1cccc2c1C(=O)c1ccccc1C2=O | 14.1 µM (active)
8 | CCCN(CCC)S(=O)(=O)c1cccc(C(=O)Nc2ccc3c(c2)OCO3)c1 | inactive
9 | O=C1c2ccccc2C(=O)c2c1cccc2N1CCCC1 | 17.8 µM (active)
10 | CCCC(=O)N1CCN(c2ccc(NC(=O)c3cc4ccccc4o3)cc2Cl)CC1 | 7.94 µM (active)
11 | CCOC(=O)c1ccc(NC(=O)c2ccc(C)c(S(=O)(=O)N3CCOCC3)c2)cc1 | 8.91 µM (active)
12 | CCOC(=O)c1ccc(NC(=O)c2cccc(S(=O)(=O)N3CCOCC3)c2)cc1 | 25.1 µM (active)
13 | C=CS(=O)(=O)c1ccc(Oc2ccc(S(=O)(=O)C=C)cc2)cc1 | 7.08 µM (active)
14 | Cc1sc2ncnc(Nc3ccccc3)c2c1C | inactive
15 | COc1ccc(CNc2ncnc3ccc(-c4cccc(NS(C)(=O)=O)c4)cc23)c(OC)c1 | 15.8 µM (active)
16 | COc1ccc(C(=O)c2ccc(Cl)c([N+](=O)[O-])c2)cc1 | 12.6 µM (active)
17 | COc1ccc2[nH]cc(CCNc3ncnc4ccc(-c5ccc(C(=O)N(C)C)cc5)cc34)c2c1 | 31.6 µM (active)
18 | O=C(Nc1ccc(N2CCN(C(=O)c3ccco3)CC2)c(Cl)c1)c1cc2ccccc2o1 | 7.94 µM (active)
19 | COc1ccc(C2=Nn3c(nnc3-c3ccccc3OC)SC2)cc1OC | 2.24 µM (active)
20 | CN(C)c1ccc(-c2ccc3ncnc(NCc4ccccc4)c3c2)cc1 | 15.8 µM (active)

Row | Compound | Potency
21 | CN(C)CCCn1cc(C2=C(c3c[nH]c4ccccc34)C(=O)NC2=O)c2ccccc21 | 1.26 µM (active)
22 | N#CC(=C(/N)Sc1ccccc1N)/C(C#N)=C(/N)Sc1ccccc1N | 0.501 µM (active)
23 | O=C(Nc1nc(-c2ccccc2)cs1)c1ccc(N2CCOCC2)c([N+](=O)[O-])c1 | 7.08 µM (active)
24 | Cc1cccc(CNc2ncnc3ccc(-c4cccnc4)cc23)c1 | 12.6 µM (active)
25 | COc1ccc(CC(=O)Nc2cccc(-c3nnc(-c4cccc(C)c4)o3)c2)cc1OC | 4.47 µM (active)
26 | COc1cc(C(=O)Nc2nc(-c3cccs3)cs2)cc(OC)c1OC | 12.6 µM (active)
27 | CC(/C=C/c1ccccc1)=N\Nc1ccccc1[N+](=O)[O-] | inactive
28 | CN(C)c1cc2c(Nc3ccc4c(cnn4Cc4ccccc4)c3)ncnc2cn1 | inactive
29 | C=C[C@@]1(C)CC(=O)[C@@]2(O)[C@@]3(C)[C@@H](O)CCC(C)(C)[C@@H]3[C@H](O)[C@H](OC(C)=O)[C@@]2(C)O1 | inactive
30 | c1ccc(-c2csc(-c3nc4ccccc4[nH]3)n2)cc1 | 35.5 µM (active)
31 | N#CC(C#N)=c1ccc2c(c1)N1C3=C(CCCC3)CC3CCCCC31N=2 (stereo not given) | 5.01 µM (active)
32 | Cn1c(=O)cc(Nc2ccccc2)c2c(=O)n(-c3ccccc3)c(=O)n(-c3ccccc3)c21 | 8.91 µM (active)
33 | CCOc1ccc(/C(O)=C2/C(=O)C(=O)N(c3ncccn3)C2c2ccccc2)cc1 (stereo not given) | inactive
34 | Cc1ccc(Nc2ncnc3sc(C)c(C)c23)cc1 | inactive
35 | O=C(Nc1ccc(N2CCN(C(=O)c3ccccc3)CC2)cc1)c1cc2ccccc2o1 | 12.6 µM (active)
36 | O=C(Nc1nccs1)c1cc2sccc2n1Cc1ccc(F)cc1 | inactive
37 | COc1ccc(CC(=O)Nc2cccc(-c3nnc(-c4ccc(C)cc4)o3)c2)cc1OC | 5.62 µM (active)
38 | CS(=O)(=O)CCNCc1nc(-c2ccc3ncnc(Nc4ccc(OCc5cccc(F)c5)c(Cl)c4)c3c2)cs1 | inactive
39 | C=C[C@]1(C)CC(=O)[C@@]2(O)[C@@]3(C)C(O)CCC(C)(C)C3C(O)C(OC(C)=O)[C@@]2(C)O1 (stereo not given in full) | inactive
40 | CCC(=O)N1CCN(c2ccc(NC(=O)c3cc4ccccc4o3)cc2Cl)CC1 | 12.6 µM (active)
